Assay outcomes deposited in PubChem by Columbia University Molecular Screening Center.
This is a sample that favours compounds with a hit; in the whole collection about 1.5% have one here.
HUVEC tox IL1B – HUVEC cytotoxicity counter-screen, IL-1B stimulated; HUVEC cell count loss, Hoechst imaging; cell count reduction, % at 2 µM; actives 0.41% (n = 94,000); AID 845;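 active means cell count reduction more than 3 SD above the screen-wide mean, cut at about 70% in these data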;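 further: normalized per plate to untreated control cells as the no-loss baseline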
TNFa cytotox – HUVEC cytotoxicity counter-screen, TNF alpha stimulated. HUVEC TNFalpha-stimulated, Hoechst cell count, imaging. cell count reduction, % at 2 µM. actives 0.17% (n = 93,000). AID 848;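 active means cell count reduction exceeding the screen mean by over 5 SD, scaled to untreated wells per plate, cut at about 78% in these data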;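 further: cells counted after 24 h of TNF alpha exposure following the 1 h pretreatment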
VCAM1 TNFa inh – reduces TNF alpha induced VCAM1 expression in HUVEC; AID 802; actives 0.48% (n = 95,000); HUVEC TNFa-induced VCAM-1 immunofluorescence, high-content imaging; inhibition, % at 2 µM;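 active means inhibition above the batch mean plus 3 SD, with images confirmed as a hit by eye, cut at about 37% in these data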;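 further: 0% = TNF-stimulated DMSO wells and 100% = unstimulated control wells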
NFkB transloc pot – enhances IL-1B driven NFkB nuclear translocation; HUVEC IL-1B NFkB p65 nuclear translocation imaging; activation, % at 2 µM; actives 0.3% (n = 94,000);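 active means activation above 40%, about the mean plus 3 SD, also judged a hit on visual image review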;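 further: percent activation is computed from the nuclear over cytoplasmic p65 intensity ratio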
IL1B NFkB inh – blocks IL-1B driven NFkB nuclear translocation in HUVEC cells. AID 796. actives 0.43% (n = 94,000). HUVEC IL-1B NFkB p65 nuclear translocation imaging. inhibition, % at 2 µM;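 active means inhibition above about 30% together with a positive call from visual inspection of the well image, limit read from the data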;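 further: nuclear over cytoplasmic p65 intensity ratio measured by imaging; 0% = IL-1B stimulated DMSO wells and 100% = unstimulated DMSO wells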
* = called active by the depositor; ? = inconclusive; / = no result given.

SMILES	HUVEC tox IL1B	TNFa cytotox	VCAM1 TNFa inh	NFkB transloc pot	IL1B NFkB inh
O=C(Nc1ccc(-c2nc3ccc(NC(=O)c4cccs4)cc3[nH]2)cc1)c1cccs1	4.2	-16.5	-12.8	16.7	-16.7
C=CCn1c(=O)n(CCC#N)c(=O)n(CCC#N)c1=O	-23.1	8.0	-2.9	2.5	-2.5
CCn1c2ccccc2c2cc(/C(C)=N/O)ccc21	6.2	-5.2	16.0	1.7	-1.7
CC(=O)Nc1ccc(S(=O)(=O)n2cnc(C)c2)cc1	-4.1	97.9*	91.3*	-11.2	11.2
CCn1c(=O)cc(OCC(=O)NCc2ccco2)c2ccccc21	25.5	90.0*	?	4.9	-4.9
Cc1cc(C)n2nc(SCC(=O)N/N=C/c3cccc(Br)c3)nc2n1	-31.0	0.0	-9.9	136.5*	-136.5
c1ccc2oc(-c3ccc4nc[nH]c4c3)nc2c1	-31.3	-6.6	-13.9	-51.7	51.7*
COc1ccccc1CNC(=O)c1ccccc1N	2.0	-31.9	0.5	15.7	-15.7
CCOC(=O)c1ccc(NC(=O)CN2CCN(c3ccccc3)CC2)cc1	-4.9	/	/	0.9	-0.9
CCCCc1noc2c1/C(=N\O)CC(c1ccccc1)C2 (stereo not drawn)	-13.3	-10.1	9.8	11.1	-11.1
O=C(NCc1ccccn1)NC12CC3CC(CC(C3)C1)C2	89.3*	-4.7	4.6	-95.2	95.2*
COc1ccc(C(C)=O)c2c(O)cccc12	-10.9	-30.0	-5.1	4.5	-4.5
c1ccc(N2CCN(Cc3cn4cccnc4n3)CC2)cc1	-67.1	-12.2	7.8	5.0	-5.0
CCOC(=O)c1ccc(NC(=O)CCNc2c(N3CCCC3)c(=O)c2=O)cc1	-0.3	-1.0	69.6*	7.8	-7.8
O=S(=O)(c1ccc2ccccc2c1)n1cnc2ccccc21	-4.2	-16.5	2.4	18.1	-18.1
C(=C1/CCCC2=C1Nc1ncnn1C2c1ccccc1)/c1ccccc1 (stereo not drawn)	16.7	2.1	-8.9	-37.7	37.7*
O=C(NCCCN1CCN(c2cccc(Cl)c2)CC1)c1cccc(N2CCCC2=O)c1	-18.6	0.7	18.7	45.8*	-45.8
Cn1c(SCc2ccc(Cl)cc2Cl)nc(C(F)(F)F)cc1=O	-91.0	2.4	3.4	43.7*	-43.7
O=C(COc1ccccc1)Nc1ccccc1N1CCN(c2ccc(F)cc2)CC1	26.8	-28.1	-3.0	3.5	-3.5
O=C1c2ccccc2C(=O)N1CCCN1CCN(CCCN2C(=O)c3ccccc3C2=O)CC1	89.1*	-4.8	3.3	-98.1	98.1*
O=C(O)C1CCC(N2C(=O)C3CCCCC3C2=O)CC1 (stereo not drawn)	-17.6	57.3	78.0*	10.7	-10.7
CCN(CC)C(=O)CN(c1ccc(Cl)cc1)S(=O)(=O)c1ccccc1	16.6	100.0*	?	-6.1	6.1
CCC1=NNc2cccc3c(OC)ccc1c23	-84.8	-32.2	-14.9	40.5*	-40.5
O=C(O)COc1ccc(NC(=O)c2ccco2)cc1	12.0	8.0	14.1	4.5	-4.5
Cc1cc(=O)n(CCCO)c(O)c1C#N	-9.4	-37.3	4.8	8.9	-8.9
SMILES	HUVEC tox IL1B	TNFa cytotox	VCAM1 TNFa inh	NFkB transloc pot	IL1B NFkB inh
CCOC(=O)c1nc(Nc2ccccc2)c2ccccc2n1	42.6	12.2	22.6	-7.8	7.8
O=C(CCCOc1ccc(Cl)cc1)Nc1nncs1	-13.6	-28.2	6.5	43.0*	-43.0
CCOc1ccc(CNC(=O)C2CCCN(S(C)(=O)=O)C2)cc1OC (stereo not drawn)	-14.3	/	/	7.9	-7.9
C=CCSc1nnc(NC(=O)c2ccc(S(=O)(=O)NCC3CCCO3)cc2)s1 (stereo not drawn)	7.8	5.2	-13.1	-10.9	10.9
Cc1c(C(=O)N2CCCC2)sc(NC(=O)c2cccc(Cl)c2)c1C#N	7.4	-13.8	-12.8	-2.5	-8.5
Cc1cc(C(=O)NN=C2C3CC4CC(C3)CC2C4)c2ccccc2n1	-50.6	26.6	52.3*	-2.2	2.2
Cc1c(C(=O)OC(C)C)[nH]c2c1C(=O)CCC2	-27.0	-7.1	20.7	-0.6	0.6
CCCCS(=O)(=O)/C=C\C=C/S(=O)(=O)CCCC	58.3	28.1	86.3*	-94.9	94.9*
N#CNC1=NCN(Cc2ccccc2)CN1	-33.9	-29.3	-3.5	-2.8	2.8
Cc1ccc(S(=O)(=O)N(C)c2cc(S(=O)(=O)N3CCC(C)CC3)c(C)cc2C)cc1	93.7*	-38.5	-1.5	20.7	-20.7
O=[N+]([O-])c1ccc(O)c(/C=N/Nc2ccc(Cl)nn2)c1	-54.8	14.6	63.4*	23.3	-23.3
COCCN(CC(=O)NCc1ccccc1)C(=O)CCC(=O)Nc1nccs1	2.5	-20.7	0.4	40.6*	-40.6
O=[N+]([O-])c1cccc(/C=N/n2c(COc3ccccc3)n[nH]c2=S)c1	-11.2	-35.1	-8.2	5.1	-5.1
O=C(NCCCc1ccccc1)C1CC(=O)N(c2ccc3c(c2)OCCO3)C1 (stereo not drawn)	-9.5	-9.3	19.2	4.9	-4.9
Cc1cc(C)cc(OCc2nnc(SCC(=O)N3CCN(c4ccccc4)CC3)o2)c1	-8.8	/	100.0*	7.4	-7.4
C/C(=N\O)c1ccc2c3ccccc3n(C)c2c1	-0.9	29.2	41.1*	21.0	-21.0
COc1ccc(-c2cc3ccccc3oc2=O)cc1NC(=O)c1ccc(Br)o1	-9.9	-29.7	8.1	18.9	-18.9
COc1cc(C(C)=O)ccc1OCC(=O)c1cc(C)n(C2CC2)c1C	25.8	-21.3	35.3	11.5	-11.5
O=C(CSc1nc2ccccc2c(=O)[nH]1)Nc1ccc(S(=O)(=O)N2CCCC2)cc1	11.0	-4.9	12.0	-30.6	30.6*
Cc1ccc(Nc2nc(CSc3nnnn3-c3ccccc3)cs2)cc1	-15.4	-9.2	-12.0	3.7	-3.7
Cc1ccc(S(=O)(=O)N2CCCC(C(=O)NCC3COCCO3)C2)cc1 (stereo not drawn)	6.1	-2.5	1.6	-7.5	7.5
COC(=O)CSc1nc2nc(C)c(Br)cc2[nH]1	-23.1	100.0*	?	-4.3	4.3
CCCc1nc(-c2cc3ccc(C)cc3[nH]c2=O)no1	84.3*	-21.8	-14.3	-7.9	7.9
Cc1oc2cc3c(C(=O)N4CCCCC4)c(C)oc3cc2c1C(=O)N1CCCCC1	0.5	79.6*	89.1*	4.3	-4.3
C[C@@]12CC(=O)NC1N(C(=O)c1cccc(C(F)(F)F)c1)C(c1ccccc1O)C2 (stereo partly drawn)	-5.4	-8.1	9.7	10.4	-10.4
SMILES	HUVEC tox IL1B	TNFa cytotox	VCAM1 TNFa inh	NFkB transloc pot	IL1B NFkB inh
CCCCCCCCCS(=O)(=O)N/N=C/c1cccc([N+](=O)[O-])c1	-27.7	-52.2	10.2	6.0	-6.0
CC1CCCN(c2ccc(C(=O)NCC3CCCO3)cn2)C1 (stereo not drawn)	-15.6	13.7	12.2	-9.4	9.4
COc1ccc(C(CC(=O)c2ccccc2)S(=O)(=O)c2ccc(C)cc2)cc1 (stereo not drawn)	-16.9	-2.1	17.7	69.2*	-69.2
CCN(CC)C(=O)CN(c1ccc(C)cc1)S(=O)(=O)c1ccc(SC)cc1	-1.2	-5.6	12.2	8.3	-8.3
COc1cc(NC(=O)c2cc3ccccc3o2)c(OC)cc1Cl	78.1*	-3.6	15.9	-99.5	99.5*
CC1CCN(c2nc3ccccc3nc2C(C#N)C(=O)OC2CCCCC2)CC1 (stereo not drawn)	92.5*	5.7	-11.0	-96.9	96.9*
